Data reported in PubChem BioAssay AID808 (Columbia University Molecular Screening Center, 2007).
Out of some 93,000 compounds screened, about 180 (0.19%) were called active. Many of the other results were omitted from the sample, so actives are more common in it than they were. A number with no mark means an inactive call.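 Rule for the calls: active = activation above the screen mean plus 3 SD, with well images confirming the hit on visual review (cut at about 28% in these data, passing the limit was not always enough); inconclusive = activation above that limit but images do not confirm it; inactive = activation not above that limit.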

test: enhancers of endothelial VCAM-1 upregulation by TNFa – imaging, HUVEC, TNFa stimulus, immunofluorescence, primary screen (AID 808); details: HUVEC TNFa-stimulated VCAM-1 immunofluorescence, high-content imaging; at 2 µM; hits give high values; scaled per plate to unstimulated/TNFa-only wells;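 note: signal is the number of cytoplasmic VCAM-1 stained grains per positive cell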

First: Cc1ccc(-c2csc(NC(=O)c3cccs3)n2)cc1
Second: O=C(Nc1nncs1)c1ccccc1NS(=O)(=O)c1cccs1
The activation of the first is higher: 5.6% for the first, 5.4% for the second.

First: Cc1cccc(N=C2NC(=O)CS2)c1C
Second: Cc1cccc(C)c1OC(=O)CSc1nnc(-c2ccccc2)o1
The activation of the first is lower: -97.1% for the first, 3.9% for the second.

Going from `COc1ccc(-c2c3c(=O)n(C)c(=O)n(C)c3cn2-c2cccc(OC)c2)cc1` to `CCOc1ccc(OCc2ccc(C(=O)Nc3cccc(C)n3)o2)cc1`, the activation rises from -7.7% to 9.1%.

Going from `COc1ccc(C(=O)OCC(=O)NCC2CCCCC2)cc1S(=O)(=O)N1CCCc2ccccc21` to `O=C(CS(=O)(=O)Cc1ccccc1)NCC1CCCO1` (stereo not drawn), the activation rises from -5.3% to 24.8%.

Going from `CCOC(=O)CCP(=O)(O)C(O)(c1ccccc1)c1ccccc1` to `O=C(CSCc1ccccc1Cl)NNC(=O)c1ccccc1`, the activation falls from -1.8% to -5.4%.

Compared with `CC(=O)c1cccc(S(=O)(=O)N2CCC(n3nnc4cc(F)ccc43)CC2)c1`, `Cc1cccc(OCCCC(=O)Nc2ccc(S(=O)(=O)N3CCCC3)cc2)c1` is higher in activation: -54.7% for the first, -20.4% for the second.

First: C=CCOc1ccc(/C=N/n2cncn2)cc1OC
Second: COc1cc(/C=N/NC(=O)Nc2ccccc2)ccc1OCCOc1ccccc1C
The activation of the first is higher: 4.4% for the first, -51.1% for the second.

Going from `CN1CCN(c2nc3c(c(=O)[nH]c(=O)n3C)n2Cc2cccc3ccccc23)CC1` to `O=C(CCCn1c(=O)[nH]c2cc(Cl)ccc2c1=O)NCCN1CCN(c2ccccc2)CC1`, the activation rises from -8.9% to 4%.

Compared with `CCC(C)(C)n1nnnc1C(c1cccs1)N1CCN(c2nc3ccccc3s2)CC1` (stereo not drawn), `CC(C)C(=O)N1CCN(c2nc(-c3ccccc3)c3c(c2C#N)CC(C)(C)OC3)CC1` is lower in activation: 0.6% for the first, -36.7% for the second.

Compared with `Cc1ccc(S(=O)(=O)N2CCCC2C(=O)NCc2ccco2)cc1` (stereo not drawn), `CCC(=O)Nc1ccc(S(=O)(=O)NCC2CCCO2)cc1` (stereo not drawn) is lower in activation: 6.4% for the first, -5.4% for the second.

First: CCCN1C(=O)C(NC(C)=O)c2cc(OC)ccc21 (stereo not drawn)
Second: CCCNS(=O)(=O)c1ccc2c(c1)CCCN2C(C)=O
The activation of the first is higher: -5.9% for the first, -100% for the second.

Compared with `O=C(CO/N=C/c1ccccc1O)NNC(=O)c1ccccc1Cl`, `COc1ccccc1C(=O)C(O)c1ccccc1OC` (stereo not drawn) is higher in activation: 2.1% for the first, 4.6% for the second.

Going from `CC(=O)Nc1ccc(S(=O)(=O)NCCc2ccccc2)cc1` to `CCCNC(=O)Nc1ccccc1C(=O)Nc1ccc(OC)cc1`, the activation rises from -7.2% to -2.4%.

Going from `CCOc1ccc(NC(=O)CCC(=O)n2nc(C)cc2C)cc1` to `CCOC(=O)c1ccc(NC(=O)CSc2ncccn2)cc1`, the activation rises from -6.7% to 21.4%.

Going from `Cc1ccc(OCc2nnc(NC(=O)OCC(C)C)s2)cc1` to `CCOCc1nnc(NC(=O)CSc2ccc(C)cc2)s1`, the activation rises from 0.2% to 5.6%.

First: CCOC(=O)c1sc(NC(=S)n2cc(C)cn2)c(C(=O)OCC)c1C
Second: C=CCn1c2ccccc2c2nnc(SC(CC)C(=O)Nc3nc(C)c(C(=O)OCC)s3)nc21 (stereo not drawn)
The activation of the first is lower: -0.6% for the first, 10% for the second.

First: COCCOC(=O)C1=C(C)N=c2s/c(=C\c3cccs3)c(=O)n2C1c1cccs1 (stereo not drawn)
Second: Cc1ccc2c(c1)sc1ncc(NC(=O)c3ccccc3)c(=O)n12
The activation of the first is lower: -3.2% for the first, -3.1% for the second.

Going from `Cc1c(-c2ccccc2)nc(N)c(C#N)c1-c1cccs1` to `CCn1c(NC(=O)c2ccccc2)c(-c2cccs2)c(=O)c2ccccc21`, the activation falls from -3.7% to -8.7%.

Going from `CCc1ccc2oc(=O)cc(CN3CCCCC3C)c2c1` (stereo not drawn) to `COc1ccc(CCN(Cc2cc3cccc(C)c3[nH]c2=O)C(=O)N2CCCC2)cc1OC`, the activation falls from -6.7% to -91.4%.

Compared with `O=C1c2ccccc2C2=Nc3ccccc3SC(c3ccccc3F)C12` (stereo not drawn), `c1ccc(CSc2nnc(-c3ccco3)n2Cc2ccccc2)cc1` is higher in activation: -0.2% for the first, 1.1% for the second.

Compared with `O=C(Nc1ccc2nc3n(c(=O)c2c1)CCCCC3)c1ccccc1Cl`, `O=C(Nc1ccc(F)cc1)c1cccnc1N1CCOCC1` is higher in activation: -7.6% for the first, -3.5% for the second.

First: CCCCN=C1N/C(=C\c2ccco2)C(=O)N1c1ccccc1
Second: O=C1CC(Sc2ncn[nH]2)C(=O)N1c1ccccc1 (stereo not drawn)
The activation of the first is lower: -7.6% for the first, 4.7% for the second.

Compared with `CC1(C)C/C(=C(/C#N)C(N)=O)CCO1`, `Cc1cc(=O)oc(C)c1C(=O)NC1CC(C)(C)NC(C)(C)C1` is higher in activation: 3.2% for the first, 12.6% for the second.

Going from `Cc1noc(C)c1CSCC(=O)Nc1nc2ccc(Oc3ccccc3)cc2s1` to `Cc1ccc(-n2nc3ccc(NC(=O)/C=C/c4ccco4)cc3n2)cc1C`, the activation falls from -4.3% to -46.8%.

Going from `O=C(Nc1ccc(Sc2ccc(Br)cc2)cc1)c1ccco1` to `COC(=O)c1ccc(NC(=O)Nc2ccc(C)cc2)cc1`, the activation rises from -2.8% to -1.4%.

First: C/C(=C\C(=O)c1cccnc1)Nc1ccc(C)c(C)c1
Second: CCC(=O)Nc1cccc(NC(=O)c2cccnc2)c1
The activation of the first is lower: -89.1% for the first, -7.7% for the second.

Going from `C=CCn1c(N)c(C(=O)OCC(C)C)c2nc3ccccc3nc21` to `C=CCn1c(COc2cccc3cccnc23)nnc1SCC(=O)OC`, the activation rises from -94.4% to -28.4%.

Going from `CCCc1nc2scc(-c3ccc(C)cc3)c2c(=O)n1N` to `CCCN1C(=O)C(NS(=O)(=O)c2ccc(N)cc2)(C(F)(F)F)C(C(=O)OC)=C1C` (stereo not drawn), the activation rises from -5.6% to 1.5%.

Going from `COc1cc(-c2nc(-c3ccncc3)no2)cc(OC)c1OC` to `CC(=O)c1ccc(Oc2cc(C)nc(-n3nc(C)cc3C)n2)cc1`, the activation falls from 1.5% to -75.8%.

Compared with `Cc1c(Nc2cc(N3CCCC(C)C3)c3nonc3c2[N+](=O)[O-])c(=O)n(-c2ccccc2)n1C` (stereo not drawn), `Cn1c2ccccc2c2c(C(=O)N3CCN(c4ccc(F)cc4)CC3)cn(C3CCCC3)c(=O)c21` is lower in activation: -5.2% for the first, -11.3% for the second.

First: Cc1cccc(C(=O)NCCCN2CCCC2=O)c1
Second: Cc1nc2nc[nH]n2c(=O)c1NC(=O)c1cccc(OCC(C)C)c1
The activation of the first is higher: 26% for the first, -5.4% for the second.

Compared with `CSCc1cc(N2CCOCC2)nc(SCc2ccc(Cl)cc2Cl)n1`, `CCOC(=O)N1CCC(NC(=O)c2ccc3nc(N4CCOCC4)sc3c2)CC1` is higher in activation: -7.6% for the first, -2.2% for the second.

Compared with `O=C(NCc1cccnc1)Nc1ccccc1F`, `CC(c1ccccn1)N(CCN(C)C)C(=S)Nc1ccccc1F` (stereo not drawn) is lower in activation: 10.6% for the first, 1.7% for the second.

Compared with `O=C(c1ccco1)N1CCN(CC(=O)N(C2CCCCC2)C2CCS(=O)(=O)C2)CC1` (stereo not drawn), `O=C(COC(=O)C12CC3CC(CC(C3)C1)C2)NCc1ccco1` is higher in activation: -39.3% for the first, 3.3% for the second.

First: COc1cc(OC)c(C(=O)NC2CCCCCC2)cc1OC
Second: O=C(Nc1cc2c3c(c1)C1CCCC1CN3CC1CCCC21)c1ccc([N+](=O)[O-])cc1 (stereo not drawn)
The activation of the first is lower: -3.2% for the first, -2.9% for the second.

First: CC(=O)c1cc(NC(=O)c2ccccc2)c(=O)oc1/C=C/N(C)C
Second: CCC(=O)NCCc1nc2ccccc2n1CC
The activation of the first is higher: 16.1% for the first, -6.7% for the second.

First: NC(=O)CCCC1=NS(=O)(=O)c2ccccc2N1
Second: Cn1cnc([N+](=O)[O-])c1Nc1ccccc1O
The activation of the first is lower: 2.1% for the first, 17.4% for the second.

First: O=C(O)c1ccc(COc2c(F)c(F)cc(F)c2F)o1
Second: CCOC(=O)NCc1ccc2c(c1)OCO2
The activation of the first is higher: 1.5% for the first, -8.2% for the second.

Going from `Cc1cc(C)n(-c2nc(O)cc(=O)[nH]2)n1` to `Cc1ccc(C)c(NC2=NCC(=O)N2c2ccc3c(c2)OCCO3)c1`, the activation rises from -0.9% to 21.9%.

Compared with `COc1ccc(C(C(=O)NCc2ccccc2)N(Cc2cccs2)C(=O)c2cnccn2)cc1` (stereo not drawn), `CC(C)Nc1nc(N(c2ccccc2)c2ccccc2)nc(-n2ccnc2)n1` is higher in activation: -2.8% for the first, 3.2% for the second.

Going from `CCC(c1nnnn1Cc1ccco1)N(CCc1ccccc1)Cc1cc2cccc(C)c2[nH]c1=O` (stereo not drawn) to `c1ccc(-c2cn3cccnc3n2)cc1`, the activation falls from -0.4% to -0.6%.

`CC(=O)Nn1cc2c(=O)n(C)c(=O)n(C)c2c1` gave an activation of -8.2%.

For `COc1ccc(/C=N/Nc2nc3ccccc3o2)cc1OC`, the activation was 32.9% (active).
In the case of `O=C(Nc1ccncc1)c1c(F)cccc1F`, the activation is reported as 76.2% (active).
With `CC(=O)c1cnn(-c2cc(Oc3ccc(F)cc3)ncn2)c1C` the activation was 50.8% (active).
With `Cc1cccc2cc(CN(Cc3ccc4c(c3)OCO4)Cc3nnnn3C3CCCC3)c(=O)[nH]c12` the activation was 37.5% (active).
In the case of `CCCOc1cc(C)c(S(=O)(=O)n2nnc3ccccc32)cc1C`, the activation is reported as 45.5% (active).
